A selection: hits, their analogues and other compounds. The true share with any hit is near 3.4%.
KLK7 zymogen act = activates the human kallikrein-7 zymogen; purified proKLK7, EDANS-DABCYL substrate fluorescence; 100% is mature enzyme control, 0% vehicle; activation, % at 7 µM; hit rate 0.9% among 370,000; AID 652039;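 active = activation above the mean of all tested compounds plus 3 SD, computed per campaign excluding outliers beyond control limits, cut at about 13% in these data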
PLC-beta3 inh = blocks human PLC-beta3 enzyme activity | inhibition, % at 12.2 µM | Q01970 | Purified PLC-beta3, fluorogenic substrate, fluorescence | AID 720704 | hit rate 0.18% among 370,000; in the data active = inhibition above about 11%;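 note: 0% = median of compound wells on plate and 100% = full blocker control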
ADAM17 inh = inhibitors of human ADAM17; P78536; recombinant ADAM17, EDANS/DABCYL FRET peptide cleavage; inhibition, % at 6.95 µM; hit rate 0.83% among 370,000;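 active = inhibition above the mean of compounds lying between control limits plus 3 SD, set per campaign, cut at about 8.5% in these data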;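 note: 0% = DMSO-only wells as the low control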
ADAM10 inh = ADAM10 inhibition, QFRET primary screen; recombinant ADAM10, EDANS/DABCYL FRET peptide cleavage, 3 h; inhibition, % at 7 µM; hit rate 0.62% among 370,000; AID 720582;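 active = inhibition above a per-campaign cutoff equal to the mean of compounds falling between control-based bounds plus 3 SD, cut at about 20% in these data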;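 note: 0% = DMSO wells while the 100% control is not disclosed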
Target sequence (O14672 214-748 limits assumed): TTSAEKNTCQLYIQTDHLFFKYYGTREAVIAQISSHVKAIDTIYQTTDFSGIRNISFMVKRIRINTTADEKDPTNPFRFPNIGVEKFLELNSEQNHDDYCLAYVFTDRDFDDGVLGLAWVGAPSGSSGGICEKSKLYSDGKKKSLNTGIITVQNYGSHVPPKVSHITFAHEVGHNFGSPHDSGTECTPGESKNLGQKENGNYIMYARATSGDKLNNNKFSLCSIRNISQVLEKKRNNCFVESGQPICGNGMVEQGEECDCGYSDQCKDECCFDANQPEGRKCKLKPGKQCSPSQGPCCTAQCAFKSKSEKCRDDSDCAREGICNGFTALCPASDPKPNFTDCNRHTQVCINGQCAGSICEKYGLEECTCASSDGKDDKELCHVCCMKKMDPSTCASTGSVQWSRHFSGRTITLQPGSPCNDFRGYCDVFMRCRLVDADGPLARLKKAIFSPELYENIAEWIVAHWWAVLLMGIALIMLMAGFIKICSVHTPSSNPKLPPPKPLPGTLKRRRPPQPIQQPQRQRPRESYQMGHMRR
PLCg1 inh = inhibitors of human phospholipase C gamma1; purified PLC-gamma1, fluorogenic substrate, fluorescence; inhibition, % at 12.2 µM; hit rate 0.84% among 370,000; AID 720700; in the data active = inhibition above about 9.5%
HGIII-sPLA2 inh = Inhibits HGIII-sPLA2 liposome hydrolysis, primary screen; inhibition, % at 12.2 µM; Q9NZ20; QFRET BODIPY PC-A2 liposome hydrolysis, fluorescence; hit rate 0.56% among 370,000;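 active = inhibition above mean plus 3 SD of compounds lying within the high and low control bounds, cut at about 19% in these data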;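 note: 0% = median of test compound wells and 100% = no enzyme DMSO wells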
KLK7 act conf = confirmation of human kallikrein-7 zymogen activators | shares compounds with KLK7 zymogen act | purified proKLK7, EDANS-DABCYL substrate fluorescence; scaled: vehicle 0, mature enzyme 100 | activation, % at 7 µM | hit rate 68% among 3,200;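 active = activation, as change over the incubation, above the mean of all tested compounds plus 3 SD, cut at about 13% in these data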
EDANS-DABCYL int = fluorescence interference counter-screen for KLK7 activators; shares compounds with KLK7 zymogen act; EDANS-DABCYL substrate fluorescence interference, no enzyme, 4 h; solvent 0%, active enzyme control 100%; activation, % at 7 µM; hit rate 80% among 3,200; AID 686952;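 active = activation above the all-compound mean plus 3 SD, ignoring values outside control-based bounds, cut at about 4.8% in these data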;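 note: value is the 4 h activation minus the activation read at time zero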
EDANS interf = optically interferes with EDANS-DABCYL fluorescence, kallikrein-7 activator counter-screen. EDANS-DABCYL peptide fluorescence interference, no enzyme. shares compounds with KLK7 zymogen act. hit rate 20% among 250. EC50, µM;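 active = compounds that raise the fluorescence signal in this interference counterscreen, with EC50 at or below 10 µM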;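 note: intact quenched peptide substrate alone read at 355 nm excitation and 520 nm emission; signal is fluorescence gain from T0 to T4 after four hours at room temperature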
* hit, by the source's call; i = inactive; . = no result shown.

SMILES | KLK7 zymogen act | PLC-beta3 inh | ADAM17 inh | ADAM10 inh | PLCg1 inh | HGIII-sPLA2 inh | KLK7 act conf | EDANS-DABCYL int | others
O=C(CSc1nc2nc(-c3cccs3)cc(C(F)(F)F)c2c(=O)[nH]1)NCc1ccco1 | 16* | -424 | i | i | -308 | -5 | -34 | -23
CN1CCC(NC(=O)c2ccncc2)CC1 | 0 | -1 | -2 | -3 | -1 | 0 | . | .
NS(=O)(=O)c1cc(C(=O)OCC(=O)Nc2ccc(Cl)cc2[N+](=O)[O-])ccc1Cl | 0 | 0 | 1 | 2 | 3 | -11 | . | .
C#Cc1cccc(OC[C@@H](O)CN2CCC(C(O)(c3ccccc3)c3ccccc3)CC2)c1 | 0 | 1 | 2 | 6 | 6 | -19 | . | .
CC(=O)N1CCN(c2ccc(N3CCN(C(C)=O)[C@H](C)C3)c(C)c2)[C@H](C)C1 | 1 | 3 | 4 | -6 | 4 | 9 | . | .
CC1(C)CC2(OC2c2ccccc2)C(=O)c2ccccc21 (stereo not given) | 0 | -3 | 0 | -6 | 1 | 0 | . | .
Cc1ccc(C(=O)NCC(=O)OCc2nc3sc(C)c(C)c3c(=O)[nH]2)cc1 | 0 | 0 | 0 | -8 | 0 | 13 | . | .
CCn1c(NCc2ccc(N(C)C)cc2)nc2ccccc21 | 0 | 5 | 0 | -9 | 6 | 9 | . | .
Cc1ccc2nc(-c3ccc(NC(=O)CSc4nnc(-c5cc(C)[nH]n5)n4N)cc3)sc2c1 | 33* | -71 | -75 | -297 | -60 | -20 | -3 | -39
CCCN(CC1CC1)C(=O)CSc1nnc(-c2ccncc2)n1-c1ccc(OC)cc1 | 1 | 1 | -1 | -2 | 2 | -1 | . | .
Cc1cc2c(nc1C)CCCN2S(=O)(=O)c1ccccc1 | 0 | -8 | -4 | -7 | -5 | 11 | . | .
COC(=O)c1ccc(S(=O)(=O)N2CCC(NC(=O)CCC3CCCC3)CC2)cc1 | 0 | 3 | 1 | -2 | 2 | -3 | . | .
Cc1cccc(N2CCN(C(=O)c3cc(S(=O)(=O)N(C)C)ccc3Cl)CC2)c1C | . | 1 | 0 | 5 | 2 | -11 | . | .
COc1ccc(-c2cc(=O)oc3cc(OC(=O)C4CCCCC4)c(Cl)cc23)cc1 | 64* | i | -144 | -416 | i | 2 | 64* | 37* | EDANS interf=>70
COc1ccc(CNC(=S)NNC(=O)c2cc3ccccc3o2)cc1 | 17* | -35 | -15 | -38 | -17 | 12 | 21* | 21*
COc1cccc(-c2csc(N3CCN(C(=S)Nc4ccc(Cl)cc4)CC3)n2)c1 | 0 | 2 | 0 | 5 | -1 | 3 | . | .
Cc1cccc(C)c1N1C(=O)CC(N(O)c2ccccc2)C1=O (stereo not given) | 277* | 1 | 8 | -1 | 0 | 9 | 224* | 254*
COc1ccc(-c2cc(C(F)(F)F)n3nc(C(=O)NCCCn4ccnc4)cc3n2)cc1 | 57* | i | -317 | i | i | -17 | -216 | -198
COc1cc(/C=C/C(=O)N2C(=O)c3cccc(N)c3C2=O)cc(OC)c1OC | 21* | -471 | -46 | -144 | -483 | 10 | 307* | 297*
COC(=O)[C@]12C[C@H](CC(=O)N3CCSCC3)C(=O)N(CCc3ccc(OC)c(OC)c3)C1=C[C@H](C(C)C)O[C@@H]2C1CC1 | 0 | 3 | -2 | -3 | -1 | 5 | . | .
CC1CN(C(=O)c2cc3c(=O)n4ccccc4nc3n2C)CC(C)O1 (stereo not given) | 79* | i | i | i | i | -2 | 75* | 71*
Cc1ccc(N(CC(=O)NCc2ccncc2)S(C)(=O)=O)cc1Cl | 0 | -1 | -3 | -6 | 1 | -2 | . | .
Nc1nc2nc(-c3ccc(F)cc3)cc(C(F)(F)F)n2n1 | 24* | -255 | -213 | i | -164 | 1 | 17* | 16*
O=C(C1CC1)C1(C(=O)N2CCOCC2)CC(c2ccccn2)=NO1 (stereo not given) | 0 | 2 | 1 | 2 | 5 | 12 | . | .
COc1ccc(-c2cc(C(=O)NCCN3CCOCC3)c3ccccc3n2)cc1 | 15* | i | -206 | i | i | 1 | 6 | 0
SMILES | KLK7 zymogen act | PLC-beta3 inh | ADAM17 inh | ADAM10 inh | PLCg1 inh | HGIII-sPLA2 inh | KLK7 act conf | EDANS-DABCYL int | others
Cc1cc(NCCN2CCOCC2)n2c(nc3ccccc32)c1C#N | 16* | -425 | -214 | i | -360 | 3 | -97 | -170
CCOC(=O)c1cc(-c2ccco2)nc2c1c(C)nn2CCC#N | 32* | i | -257 | i | i | -5 | -48 | -66
CC(NC(=O)/C(C#N)=C/c1cn[nH]c1-c1ccccc1)c1ccccc1 (stereo not given) | 0 | -2 | 1 | -2 | 3 | -17 | . | .
O=C(Nc1ccccc1N1CCOCC1)c1ccc(Cl)c(S(=O)(=O)N2CCCC2)c1 | 0 | -11 | 1 | -10 | 2 | 13 | . | .
CC(CC(=O)Nc1ccc2c(c1)c(=O)n(C)n2Cc1ccc(F)cc1)c1ccccc1 (stereo not given) | 3 | -414 | i | i | -310 | -4 | . | .
Nc1ccc(-c2cc(N)n(-c3ccccc3)n2)cc1 | 0 | -44 | 1 | 4 | -35 | 7 | . | .
Clc1ccc(-c2cn3cccnc3n2)cc1 | 22* | i | i | i | i | -4 | 53* | 69*
COCCCNC(=O)c1ccc(Cn2c(=O)c3ccccc3n(Cc3ccc(C(C)C)cc3)c2=O)cc1 | 0 | 1 | -2 | -2 | 1 | 5 | . | .
Nc1nc2ccc(Cl)cc2cc1C(=O)NCCCN1CCOCC1 | 19* | -222 | -131 | -493 | -149 | -2 | 15* | 12* | EDANS interf=i
COc1cc(/C=N/NC(=O)C(Cc2c[nH]c3ccccc23)NC(=O)OCC(C)C)cc([N+](=O)[O-])c1O (stereo not given) | 0 | 6 | 5 | -2 | 8 | -41 | . | .
CCN(CC)C(=O)COC(=O)c1cc(-c2ccco2)nc2ccccc12 | 74* | i | -217 | i | i | -5 | 20* | 17* | EDANS interf=i
COc1ccccc1N(C)S(=O)(=O)c1ccc(C(=O)Nc2ccc(C(N)=O)cc2)cc1 | 24* | -1 | -1 | -2 | -2 | -1 | 22* | 3 | EDANS interf=i
CCNC(=O)Nc1ccc2c(c1)c(=O)n(C)n2Cc1ccc(Cl)cc1 | 28* | i | i | i | -419 | -1 | 16* | 26*

Assay outcomes as filed in PubChem.
